Data reported in PubChem BioAssay AID1159580 (chemical genetic matrix, 2015).
Several values for one entry are separate records, joined by “and”; a condition that tells them apart may be missing. Equal entries are not always repeated. Hit rate of the full screen: of about 5,500 compounds, about 2,000 (36%) were called active. Not shown: some 18% with an inconclusive outcome. Cut-off read from the data, not from the text of the source: active = normalized growth mostly below about 0.91 (no sharp cut-off); inconclusive = no clear call, values can overlap the other calls; inactive = mostly above about 0.92. Some of the results follow.

Test: chemical genetic growth profiling, strain panel (AID 1159580);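 note: tested at 20 µM; growth read once vehicle control cultures reached saturation at 30 °C; 1 = growth at the plate median or of vehicle wells; lower values mean less growth of the strain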
Conditions: growth OD

Measured: normalized growth

CC(N)C(=O)OC(C)(C)Cc1ccc(Cl)cc1 (stereo unspecified)
inactive: S. cerevisiae deletion strains, locus YJR075W, strain HOC1, stronger effect = lower value 0.986 and 1 | S. cerevisiae deletion strains, locus YKL009W, strain mrt4, stronger effect = lower value 0.922 | S. cerevisiae deletion strains, locus YKL068W, stronger effect = lower value 0.992 | S. cerevisiae deletion strains, locus YKL085W, strain MDH1 (second series), stronger effect = lower value 0.98 | S. cerevisiae deletion strains, locus YKL085W, strain MDH1, stronger effect = lower value 0.98 | S. cerevisiae deletion strains, locus YKL160W, strain elf1, stronger effect = lower value 1.02 | S. cerevisiae deletion strains, locus YKL190W, strain CNB1, stronger effect = lower value 0.989 | S. cerevisiae deletion strains, locus YKR001C, strain vps1, stronger effect = lower value 1.03 | S. cerevisiae deletion strains, locus YKR026C, strain gcn3, stronger effect = lower value 0.998 | S. cerevisiae deletion strains, locus YKR091W, strain srl3, stronger effect = lower value 1.01 | S. cerevisiae deletion strains, locus YLL001W, strain dnm1, stronger effect = lower value 0.977 | S. cerevisiae deletion strains, locus YLL026W, stronger effect = lower value 1.01 | S. cerevisiae deletion strains, locus YLL041C, strain sdh2, stronger effect = lower value 1.02 | S. cerevisiae deletion strains, locus YLR027C, strain aat2, stronger effect = lower value 1.01 | S. cerevisiae deletion strains, locus YLR039C, strain RIC1, stronger effect = lower value 1.03 | S. cerevisiae deletion strains, locus YLR058C, strain SHM2, stronger effect = lower value 0.97 | S. cerevisiae deletion strains, locus YLR102C, strain apc9, stronger effect = lower value 0.995 | S. cerevisiae deletion strains, locus YLR113W, strain HOG1, stronger effect = lower value 1.01 | S. cerevisiae deletion strains, locus YLR221C, strain rsa3, stronger effect = lower value 1.02 | S. cerevisiae deletion strains, locus YLR258W, strain gsy2, stronger effect = lower value 1.02 | S. cerevisiae deletion strains, locus YLR262C, strain YPT6 (second series), stronger effect = lower value 1.06 | S. cerevisiae deletion strains, locus YLR262C, strain YPT6, stronger effect = lower value 0.986 | S. cerevisiae deletion strains, locus YLR268W, strain sec22, stronger effect = lower value 1.07 | S. cerevisiae deletion strains, locus YLR320W, strain mms22, stronger effect = lower value 1.04 | S. cerevisiae deletion strains, locus YLR330W, strain CHS5, stronger effect = lower value 0.988 | S. cerevisiae deletion strains, locus YLR342W, strain FKS1 (second series), stronger effect = lower value 0.928 | S. cerevisiae deletion strains, locus YLR342W, strain FKS1, stronger effect = lower value 1.02 | S. cerevisiae deletion strains, locus YLR357W, strain rsc2, stronger effect = lower value 1.03 | S. cerevisiae deletion strains, locus YLR370C, strain arc18, stronger effect = lower value 1.01 | S. cerevisiae deletion strains, locus YLR371W, strain rom2, stronger effect = lower value 0.986 | S. cerevisiae deletion strains, locus YLR384C, strain iki3, stronger effect = lower value 1.01 | S. cerevisiae deletion strains, locus YLR418C, strain cdc73, stronger effect = lower value 0.983 | S. cerevisiae deletion strains, locus YML016C, strain PPZ1, stronger effect = lower value 0.984 | S. cerevisiae deletion strains, locus YML032C, strain rad52, stronger effect = lower value 0.982 | S. cerevisiae deletion strains, locus YML120C, strain ndi1, stronger effect = lower value 1.02 | S. cerevisiae deletion strains, locus YML124C, strain tub3, stronger effect = lower value 0.985 | S. cerevisiae deletion strains, locus YMR058W, strain fet3, stronger effect = lower value 1.03 | S. cerevisiae deletion strains, locus YMR078C, strain ctf18, stronger effect = lower value 0.98 | S. cerevisiae deletion strains, locus YMR125W, strain sto1, stronger effect = lower value 1.01 | S. cerevisiae deletion strains, locus YMR129W, stronger effect = lower value 1.02 | S. cerevisiae deletion strains, locus YMR205C, strain PFK2, stronger effect = lower value 1.02 | S. cerevisiae deletion strains, locus YMR223W, strain ubp8, stronger effect = lower value 0.94 | S. cerevisiae deletion strains, locus YMR231W, strain pep5, stronger effect = lower value 1.02 | S. cerevisiae deletion strains, locus YMR263W, strain SAP30, stronger effect = lower value 0.984 and 1.02 | S. cerevisiae deletion strains, locus YMR307W, strain GAS1, stronger effect = lower value 1.04 | S. cerevisiae deletion strains, locus YNL067W, strain RPL9B, stronger effect = lower value 0.996 | S. cerevisiae deletion strains, locus YNL071W, strain lat1, stronger effect = lower value 1.02 | S. cerevisiae deletion strains, locus YNL128W, strain TEP1, stronger effect = lower value 0.975 and 1.02 | S. cerevisiae deletion strains, locus YNL153C, strain GIM3, stronger effect = lower value 0.992 | S. cerevisiae deletion strains, locus YNL175C, strain NOP13, stronger effect = lower value 1.04 | S. cerevisiae deletion strains, locus YNL183C, strain NPR1, stronger effect = lower value 0.982 | S. cerevisiae deletion strains, locus YNL197C, strain WHI3, stronger effect = lower value 1.09 | S. cerevisiae deletion strains, locus YNL209W, strain ssb2, stronger effect = lower value 1.02 | S. cerevisiae deletion strains, locus YNL224C, strain SQS1, stronger effect = lower value 1.05 | S. cerevisiae deletion strains, locus YNL233W, strain BNI4, stronger effect = lower value 0.983 | S. cerevisiae deletion strains, locus YNL248C, strain rpa49, stronger effect = lower value 1.02 | S. cerevisiae deletion strains, locus YNL250W, strain rad50, stronger effect = lower value 0.975 | S. cerevisiae deletion strains, locus YNL271C, strain bni1, stronger effect = lower value 1 | S. cerevisiae deletion strains, locus YNL298W, strain CLA4, stronger effect = lower value 0.981 | S. cerevisiae deletion strains, locus YNL307C, strain MCK1, stronger effect = lower value 0.972 | S. cerevisiae deletion strains, locus YNL322C, strain KRE1 (second series), stronger effect = lower value 1.01 | S. cerevisiae deletion strains, locus YNL322C, strain KRE1, stronger effect = lower value 0.986 | S. cerevisiae deletion strains, locus YNR049C, strain mso1, stronger effect = lower value 1.01 | S. cerevisiae deletion strains, locus YNR052C, strain pop2, stronger effect = lower value 0.986 | S. cerevisiae deletion strains, locus YOL006C, strain TOP1, stronger effect = lower value 1.05 | S. cerevisiae deletion strains, locus YOL012C, strain htz1 1 | S. cerevisiae deletion strains, locus YOL147C, strain pex11, stronger effect = lower value 0.988 | S. cerevisiae deletion strains, locus YOR001W, strain rrp6, stronger effect = lower value 1.06 | S. cerevisiae deletion strains, locus YOR061W, strain CKA2, stronger effect = lower value 0.975 | S. cerevisiae deletion strains, locus YOR069W, strain VPS5, stronger effect = lower value 0.981 | S. cerevisiae deletion strains, locus YOR070C, strain gyp1, stronger effect = lower value 1.02 | S. cerevisiae deletion strains, locus YOR080W, strain dia2, stronger effect = lower value 1.03 | S. cerevisiae deletion strains, locus YOR083W, strain WHI5 (second series), stronger effect = lower value 1.04 | S. cerevisiae deletion strains, locus YOR083W, strain WHI5, stronger effect = lower value 1.01 | S. cerevisiae deletion strains, locus YOR106W, strain vam3, stronger effect = lower value 1.07 | S. cerevisiae deletion strains, locus YOR136W, strain idh2, stronger effect = lower value 0.977 | S. cerevisiae deletion strains, locus YOR144C, strain elg1, stronger effect = lower value 0.988 | S. cerevisiae deletion strains, locus YOR184W, strain ser1, stronger effect = lower value 0.993 | S. cerevisiae deletion strains, locus YOR231W, strain MKK1, stronger effect = lower value 1.02 | S. cerevisiae deletion strains, locus YOR265W, strain rbl2, stronger effect = lower value 1.01 | S. cerevisiae deletion strains, locus YOR270C, strain vph1, stronger effect = lower value 1.09 | S. cerevisiae deletion strains, locus YOR290C, strain snf2, stronger effect = lower value 1.02 | S. cerevisiae deletion strains, locus YOR316C, strain cot1, stronger effect = lower value 0.99 | S. cerevisiae deletion strains, locus YPL051W, strain arl3, stronger effect = lower value 1.02 | S. cerevisiae deletion strains, locus YPL055C, strain LGE1, stronger effect = lower value 0.937 and 1.01 | S. cerevisiae deletion strains, locus YPL078C, strain atp4, stronger effect = lower value 1.01 | S. cerevisiae deletion strains, locus YPL106C, strain sse1, stronger effect = lower value 1.07 | S. cerevisiae deletion strains, locus YPL240C, strain hsp82, stronger effect = lower value 0.977 | S. cerevisiae deletion strains, locus YPL241C, strain CIN2, stronger effect = lower value 0.994 and 1.01 | S. cerevisiae deletion strains, locus YPL256C, strain CLN2, stronger effect = lower value 1.03 | S. cerevisiae deletion strains, locus YPR119W, strain clb2, stronger effect = lower value 0.989 | S. cerevisiae deletion strains, locus YPR141C, strain kar3, stronger effect = lower value 0.974 | S. cerevisiae deletion strains, locus YPR163C, strain tif3, stronger effect = lower value 0.993 | S. cerevisiae deletion strains, locus YPR167C, strain met16, stronger effect = lower value 0.993 | S. cerevisiae deletion strains, strain wtn01, stronger effect = lower value 0.995 | S. cerevisiae strains, strain wild type, stronger effect = lower value 0.982
